# TGFb SMAD3 inh: blocks TGF-b signaling. 410,000 tested, 1.2% active. HepG2 CAGA-GFP TGF-b/SMAD3 reporter, GFP fluorescence, 18 h; TGF-beta stimulated, 500 pg/mL final. AID 588855. Potency, µM (highest dose often 46.1 µM), for inactives: at the highest dose activity, negative = inhibition, actives largely listed as inhibitors; note: potency is the fitted concentration of half-maximal effect; % is set by controls: 0 for no effect and ±100 for the full control effect; nearly all actives have a fitted effect of over 65% in size
#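 GFP signal (ex488/em500-530) from TGF-beta-stimulated HEPG2 CAGA-GFP cells, 500 pg/mL final, 18 h at 37 degrees C in DMEM plus 1% FBS, normalized to unstimulated and DMSO-stimulated controls.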
# TDP1 cell CPT: growth inhibition of DT40 Tdp1-/-;hTDP1 cells with camptothecin (screen for TDP1 inhibitors). chicken DT40 Tdp1-/-;hTDP1 cells + 20 nM CPT, ATP luminescence, 48 h. Potency, µM (top dose mostly 46.2 µM), for inactives: at the highest dose activity change, negative = growth inhibition, hits mostly inhibitors. 420,000 tested, 12% active; note: potency is the fitted concentration of half-maximal effect; % is set by controls: 0 for no effect and ±100 for the full control effect; nearly all actives have a fitted effect of over 55% in size
#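 Cell growth measured by CellTiter-Glo luminescence after a minimum 48 h, 37 C compound exposure with 20 nM CPT in Tdp1-knockout DT40 cells stably expressing hTDP1, seeded 400/well; qHTS titration format.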
# TDP1 block: blocks human tyrosyl-DNA phosphodiesterase 1 | recombinant TDP1, AlphaScreen DNA substrate cleavage | Potency, µM (doses to about 130 µM), without a hit: at the highest dose activity change, negative = inhibition, hits mostly inhibitors | 350,000 tested, 0.28% active; note: potency is the fitted concentration of half-maximal effect; % is set by controls: 0 for no effect and ±100 for the full control effect; nearly all actives have a fitted effect of over 40% in size
# Target sequence (Q9NUW8 whole entry, looked up): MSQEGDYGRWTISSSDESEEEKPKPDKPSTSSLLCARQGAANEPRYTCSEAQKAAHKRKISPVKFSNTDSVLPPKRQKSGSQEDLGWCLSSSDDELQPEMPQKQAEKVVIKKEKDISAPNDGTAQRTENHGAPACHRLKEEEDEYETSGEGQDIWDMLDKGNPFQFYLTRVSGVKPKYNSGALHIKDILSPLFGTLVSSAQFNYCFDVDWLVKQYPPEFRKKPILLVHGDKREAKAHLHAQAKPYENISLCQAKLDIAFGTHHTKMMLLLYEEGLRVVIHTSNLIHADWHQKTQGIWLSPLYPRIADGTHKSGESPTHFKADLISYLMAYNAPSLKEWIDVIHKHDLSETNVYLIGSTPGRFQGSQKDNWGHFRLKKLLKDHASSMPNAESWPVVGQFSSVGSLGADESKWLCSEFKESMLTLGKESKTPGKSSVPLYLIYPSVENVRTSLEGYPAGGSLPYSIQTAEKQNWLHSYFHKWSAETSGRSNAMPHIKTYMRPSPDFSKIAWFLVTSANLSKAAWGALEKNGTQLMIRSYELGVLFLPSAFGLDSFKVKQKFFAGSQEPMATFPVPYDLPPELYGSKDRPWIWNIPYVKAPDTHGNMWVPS
#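 Tdp1 1 nM final; 15 min RT w/ cpd; substrate 15 nM, 5 min; beads 10 ug/ml, 10 min; AlphaScreen read. Neg ctrl: no enzyme.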
# TDP1 cell noCPT: qHTS for Inhibitors of human tyrosyl-DNA phosphodiesterase 1 (TDP1): qHTS in cells in absence of CPT; AID 686978, 2013; DT40 Tdp1-/- hTDP1 cells, no CPT, ATP luminescence, 48 h; 420,000 tested, 15% active; Potency, µM (top dose mostly 46.2 µM), without a hit: at the top dose activity change, negative = growth inhibition, actives largely listed as inhibitors; note: potency is the fitted concentration of half-maximal effect; % is set by controls: 0 for no effect and ±100 for the full control effect; nearly all actives have a fitted effect of over 55% in size
#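 Chicken DT40 Tdp1-/- cells complemented with human TDP1, screened without camptothecin (DMSO vehicle only), 400 cells/well. Compounds pin-transferred, cells incubated at 37 °C for at least 48 hr. Growth read as ATP-dependent luminescence (CellTiter-Glo, 30 min at RT).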
# HepG2 viability: counter-screen for TGF-b inhibitors: cytotoxicity in HepG2 cells. 410,000 tested, 0.76% active. Potency, µM (series often up to 46.1 µM), for the others: at the top dose activity change, negative = cytotoxicity, usual class: cytotoxic. HepG2 CAGA-GFP viability, ATP luminescence, 18 h; note: potency is the fitted concentration of half-maximal effect
#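 HepG2 CAGA-GFP cells (1000/well, DMEM with 1% FBS) received compound, then TGF-beta at 500 pg/mL final, and were incubated 18 hours at 37 degrees C. Viability was read by CellTiter-Glo luminescence. Media-only wells were set as complete cell-killing and DMSO as no toxicity.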
# IL-1B inflam inh: blocks inflammasome-driven IL-1 beta release; THP-1 LPS/ATP IL-1B secretion, AlphaLISA, 16 h; hits give low values; activity change, % at 57.5 µM; 360,000 tested, 4.7% active; in the data active = activity change below about -50%; inconclusive = mostly about -30% to -49%; note: % is set by controls: 0 for no effect and ±100 for the full control effect
#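 Secreted IL-1B measured by AlphaLISA bead assay after 16 h compound exposure of THP-1 cells; compounds (final up to 57.5 uM) added 1 h before LPS (250 ng/mL) and ATP (1.25 mM) stimulation; lower signal means less secretion.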
# * = called active by the depositor; i = inactive; ? = inconclusive; . = not tested or not shown; [ ] = remark or other dose. Sampled rows, rich in hits. Any-hit rate of the full collection: about 18%. Unless noted, calls come from the whole dose curve; as a rule, active = well fitted curve in the direction sought with a large enough effect; inconclusive = small, poorly fitted or top-dose-only effect, or another doubt; inactive = no such curve, though single readings can be large; an effect the other way counts as inactive or inconclusive.
SMILES,TGFb SMAD3 inh,TDP1 cell CPT,TDP1 block,TDP1 cell noCPT,HepG2 viability,IL-1B inflam inh
Cc1ccc(NC(=O)c2cccnc2)cc1S(=O)(=O)N1CCOCC1,-5%,4%,0%,-24%,3%,19
COc1ccc(Oc2nc(-c3cccnc3)nc3ccccc23)cc1,0%,?,.,?,-168%,?
CCc1ccc(-n2c(=O)c3c4c(sc3n(Cc3cc(=O)n5c(C)cccc5n3)c2=O)CCC4)cc1,-5%,?,-2%,12µM*,-5%,.
O=C(Nc1cccc(-n2cccn2)c1)C1CCCN(Cc2cc3ccccc3[nH]2)C1 (configuration not stated),?,16µM*,.,?,-39%,-60*
COc1ccc([N+](=O)[O-])cc1NC(=S)NC(NC(=O)C(c1ccccc1)c1ccccc1)C(Cl)(Cl)Cl (configuration not stated),4.5µM*,?,7%,?,-29%,-10
COCc1c(C(=O)N2CCN(c3ccccc3C)CC2)oc2ccccc12,-5%,21µM*,-7%,?,-2%,6
CSc1nc(N)nc2c1ncn2CC(=O)NCC(c1ccccc1)c1ccccc1,-3%,15µM*,2%,21µM*,-33%,25
O=C1CCCCCCC1Sc1ccccc1[N+](=O)[O-] (configuration not stated),14%,5%,7%,0%,0%,12
CCc1c(C#N)c(SCCC(=O)Nc2ccc(F)cc2)nc2c1C(=O)CC(C)(C)C2,?,16µM*,-1%,?,-49%,-30
O=C(Nc1cccc(S(=O)(=O)N2CCOCC2)c1)c1cc2ccccc2o1,-14%,-23%,2%,-27%,-22%,-11
O=C1Nc2ccccc2C1Cc1ccccc1 (configuration not stated),-1%,?,.,-10%,13%,-8
CN(C(=O)Cc1c(C(=O)O)n(C)c2ccccc12)c1cccc(C(F)(F)F)c1,-12%,-2%,.,?,-19%,38
N#C/C(=N\Nc1ccc(S(=O)(=O)N2CCc3ccccc32)cc1)C(N)=S,11µM*,-18%,11%,12µM*,-62%,0
CN(C[C@H](c1ccccc1)N(C[C@H](Cc1ccccc1)N(CCc1ccccc1)N=O)N=O)N=O,-11%,18µM*,4%,?,-13%,-3
O=C(COC(=O)/C=C/c1ccc(C(F)(F)F)cc1)NCCC1=CCCCC1,12%,-17%,2%,3%,-10%,-9
CCOc1cc2[nH]c(=O)n(Cc3ccc(C(=O)N4CCN(c5ccccc5)CC4)cc3)c(=O)c2cc1OCC,-24%,12µM*,2%,5.8µM*,-8%,.
O=C1CC(N(O)C2CC(=O)N(Cc3ccccc3)C2=O)C(=O)N1Cc1ccccc1 (configuration not stated),-10%,21µM*,-1%,10µM*,2%,4
CCN(CC)C(=O)Cn1cc(C(=O)C(=O)N2CC=C(c3ccccc3)CC2)c2ccccc21,17%,-24%,8%,-21%,-43%,-10
Cc1cc2oc(=O)cc(-c3ccccc3)c2c(C)c1-c1ccc(O)cc1,?,?,1%[56.1 µM],?,-28%,0
O=[N+]([O-])c1ccccc1S(=O)(=O)NC1CCCC1,-6%,0%,1%,-3%,-6%,17
COC(=O)C1=C(C)NC(=O)CC1c1cc2c(cc1Br)OCO2 (configuration not stated),-1%,-9%,0%,-24%,3%,21
O=C(Oc1ccc2ccccc2c1)C1CCC1,2%,-13%,.,-24%,-15%,28
CCc1cccc(NC(=O)C2Cc3ccccc3N2C(=O)c2ccccc2)c1 (configuration not stated),2%,?,1%,?,-4%,.
O=C1CN(C(=O)c2ccccc2[N+](=O)[O-])C(c2ccccc2)c2cc(Br)ccc2N1 (configuration not stated),-26%,21µM*,.,?,-18%,25
CCN(c1ccccc1)S(=O)(=O)c1cc(Br)cc2c1N(C(=O)C1CC1)CC2,?,16µM*,6%,18µM*,-21%,.
SMILES,TGFb SMAD3 inh,TDP1 cell CPT,TDP1 block,TDP1 cell noCPT,HepG2 viability,IL-1B inflam inh
CN(Cc1ccco1)C(=O)CN1C(=O)NC(c2ccccc2)(c2ccccc2)C1=O,9%,-30%,7%,-26%,4%,-6
O=c1c2ccccc2nnn1CCc1ccccc1,2%,2%,.,?,-1%,52
CCCCCCCCCCCCCCCC[N+](C)(C)Cc1ccccc1,.,1.2µM*,.,0.94µM*,.,.
COc1ccc(-c2oc3cc(O[C@@H]4OC(CO)C(O)C(O)C4O)c(OC)c(O)c3c(=O)c2OC)cc1O (some centres not stated),.,?,1%[56.1 µM],15µM*,.,.
O=C(CN1C(=O)NC2(CCCc3ccccc32)C1=O)c1ccc(F)c(F)c1 (configuration not stated),-8%,0%,1%,?,0%,7
CC(C)(C)NC(=S)Nc1cccc(C(F)(F)F)c1,?,?,5%,26µM*,-23%,-90*
CSc1ccc(/C=C/c2nc3ccccc3n2S(=O)(=O)c2cccc(Cl)c2)cc1,-6%,13µM*,-5%,10µM*,-96%,.
O=C(CC1CCCC1)Nc1nc2ccccc2[nH]1,?,?,2%,9.2µM*,-5%,0
CCOC(=O)c1cc(C)sc1NC(=O)CSC1=NCCS1,-3%,?,-4%,-25%,-7%,-61*
C[C@H](NC(=O)c1nc[nH]c1C(=O)N1CCN(c2ccccc2)CC1)C(=O)OC(C)(C)C,-7%,-4%,2%,-15%,-7%,14
Cc1ccc(S(=O)(=O)N2CCOCC2)cc1NC(=O)c1cc(-c2ccccn2)nc2ccccc12,?,?,5%,-27%,-57%,-51*

# Compound activity deposited in PubChem by National Center for Advancing Translational Sciences (NCATS).
